GPR151 ag = activators of human GPR151; PathHunter beta-arrestin GPR151 cells, luminescence; activation, % at 11.2 µM; Q8TDV0; AID 1508602; 1% of 650,000 active; in the data active = activation above about 4.9%
MITF inh = blocks human microphthalmia-associated transcription factor; AlphaScreen MITF homodimerization, bead proximity signal; inhibition, % at 2.6 µM; 0.91% of 650,000 active; AID 1259374; in the data active = inhibition above about 50%
FBW7 act = activators of human E3 ligase FBW7; Q969H0; AlphaScreen FBW7–phospho-cyclin E peptide binding, activator screen; normalized activity (activation), % at 26.1 µM; 0.13% of 650,000 active; AID 1259310; in the data active = normalized activity above about 1.9%;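 note: purified mutant Fbw7 with reduced substrate affinity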
Target sequence (Q969H0 whole entry, looked up): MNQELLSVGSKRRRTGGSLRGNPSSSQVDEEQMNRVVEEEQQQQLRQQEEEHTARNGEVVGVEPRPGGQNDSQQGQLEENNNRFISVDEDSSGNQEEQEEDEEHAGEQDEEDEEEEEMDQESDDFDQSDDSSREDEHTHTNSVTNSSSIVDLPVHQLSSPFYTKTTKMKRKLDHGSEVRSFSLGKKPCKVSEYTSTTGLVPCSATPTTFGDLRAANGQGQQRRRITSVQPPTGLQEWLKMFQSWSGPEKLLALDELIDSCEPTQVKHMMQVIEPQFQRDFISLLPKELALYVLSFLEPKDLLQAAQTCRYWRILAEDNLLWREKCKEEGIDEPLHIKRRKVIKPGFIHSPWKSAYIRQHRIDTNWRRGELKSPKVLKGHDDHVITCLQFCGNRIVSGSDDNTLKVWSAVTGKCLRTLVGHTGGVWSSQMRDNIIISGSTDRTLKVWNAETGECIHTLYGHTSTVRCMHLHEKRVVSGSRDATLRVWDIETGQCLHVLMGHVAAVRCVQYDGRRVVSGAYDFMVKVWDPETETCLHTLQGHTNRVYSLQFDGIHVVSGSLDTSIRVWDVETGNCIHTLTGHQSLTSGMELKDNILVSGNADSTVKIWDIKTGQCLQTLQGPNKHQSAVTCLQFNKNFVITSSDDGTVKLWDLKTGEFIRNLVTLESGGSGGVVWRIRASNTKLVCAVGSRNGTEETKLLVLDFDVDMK
TEAD-YAP block = TEAD-YAP interaction inhibition | HEK-TIYL cells, TEAD-Gal4/YAP UAS-luciferase luminescence | inhibition, % at 9.12 µM | 1.4% of 640,000 active; in the data active = inhibition above about 32%
A number is an active result; n = inactive; x = no result given. Shown are actives, neighbours in structure and some others; about 3.4% of the full set was active somewhere.

SMILES | GPR151 ag | MITF inh | FBW7 act | TEAD-YAP block
Cc1ccc(C)c(C(=O)COC(=O)C2CCN(S(=O)(=O)c3cccs3)CC2)c1 | n | n | n | n
CC(C)CC(C(=O)O)N1C(=O)/C(=C\c2ccco2)SC1=S (centres undefined) | n | 58 | n | n
CCn1c(C)nc2c(C)[n+](CC(=O)c3ccc(Br)cc3)ccc21 | n | n | n | 38
COc1ccc(CNC(=O)N2CCC(c3nnc(C4CC4)o3)CC2)cc1 | n | n | n | n
Cc1nn(CC(=O)NC(C)C2CC3CCC2C3)c(C)c1[N+](=O)[O-] (centres undefined) | n | n | n | n
CCCCOc1ccc(/C=c2\sc3nc(-c4ccc(Cl)cc4)nn3c2=O)cc1 | n | n | n | n
O=C(Nc1cccc(F)c1)/C(=C\c1ccc([N+](=O)[O-])cc1)NC(=O)c1ccccc1Br | n | n | n | n
COc1ccc(C2C3=C(Nc4[nH]c(=O)[nH]c(=O)c42)c2ccccc2C3=O)cc1 (centres undefined) | n | n | n | 56
CC(C)C(=O)Nc1cccc(C(=O)Nc2cccc(O)c2)c1 | n | n | n | 59
CC1CCCN(C2=NC(=O)/C(=C/c3ccc(O)cc3)S2)C1 (centres undefined) | n | n | n | 48.6
CCOC(=O)c1cc(O)c(C(=O)OCC)s1 | n | n | n | n
O=C(CCC1(Cc2ccco2)CCC(=O)N1)NCCc1nc(-c2ccccc2)cs1 (centres undefined) | n | n | n | n
Cc1ccc(-n2c3c(cc(C(=O)NCCO)c2=O)C(=O)CCC3)cc1 | n | n | n | n
COc1cc(Nc2nc(NC3CCC(O)CC3)nc3c2ncn3Cc2ccc(C(F)(F)F)cc2)cc(OC)c1OC (centres undefined) | n | n | n | 47
CCCCOCC(O)Cn1c2ccccc2c2ccccc21 (centres undefined) | n | n | n | n
CCc1ccc(C(=O)/C=C/Nc2cccc(O)c2)cc1 | n | n | n | 96
N#Cc1ccc(-c2ccccc2)nc1SCc1ccccc1F | n | n | n | 43
COC(=O)c1c(C)[nH]c(-c2csc(N)n2)c1C | n | n | n | 50.5
COc1cc(CNC(=O)Cn2nc(C(F)(F)F)c(Br)c2C)cc(OC)c1 | n | n | n | n
Cc1ccc(/C=N/NC(=O)CNc2cccc(C)c2)cc1 | n | n | n | 38.5
COc1ccc(CC(=O)N2CCN(c3cccc(C)c3C)CC2)cc1 | n | n | n | n
COc1ccc(-c2nc(NCCc3ccc(O)cc3)c3[nH]cnc3n2)cc1 | n | n | n | 59
COc1ccc(C2CC(=O)C=C(Nc3cc(Cl)ccc3O)C2)cc1 (centres undefined) | n | n | 2.1 | n
CCOC(=O)Cc1csc(N/N=C\c2ccc(C(F)(F)F)cc2)n1 | n | n | n | 61.1
c1ccc(Nc2ncnc3nc(Nc4ccc(N5CCOCC5)cc4)[nH]c23)cc1 | n | n | n | n
SMILES | GPR151 ag | MITF inh | FBW7 act | TEAD-YAP block
CN(C)c1ccc(CN2CCN(CCO)CC2)cc1 | n | 76.9 | n | n
N#C/C(=C\C=C\c1ccc([N+](=O)[O-])o1)c1nc2ccccc2[nH]1 | n | n | n | 59
CCOC(=O)c1ccc(Nc2cc(C)nc3c(C)cc(C)cc23)cc1 | n | n | n | 47
CC(C)CN(CCCNC(=O)C1CC(=O)N(C2CCCC2)C1)CC(C)C (centres undefined) | n | n | n | n
COc1cc(OC)c(OC)cc1/C=N\NC(=O)c1cc(O)c(O)c(O)c1 | n | 66 | n | n
Nc1ccc(C(=O)Nc2ccc3nc(NC(=O)C4CCCCC4)sc3c2)cc1 | n | n | n | 40.0
CCOc1ccc(N(CC)S(=O)(=O)c2cccc3cccnc23)cc1 | n | n | n | 53
COc1ccc2c(-c3ccccc3)cc(NCCCN(C)C)nc2c1 | n | 68 | n | n
Cn1/c(=N\N=C/c2ccc(O)cc2)sc2ccccc21 | n | n | 1.9 | n
COc1cc(/C=N/NC(=O)c2ccco2)ccc1OCc1ccc([N+](=O)[O-])cc1 | n | n | n | n
COc1cccc(/C=N/NC(=O)c2ccc(O)cc2O)c1O | n | n | n | 42.0
CC(C)(C)C1CCC(OC(=O)Nc2ccccc2)CC1 (centres undefined) | n | n | n | n
O=C1C(=O)N(Cc2ccc(Cl)c(Cl)c2)c2ccc([N+](=O)[O-])cc21 | n | n | n | n
CCOC(=O)C1CCN(S(=O)(=O)c2cc(Cl)c(C)cc2OC)CC1 | n | n | n | n
COCc1cc(CN2CCN(C)CC2)c(O)c2ncccc12 | n | 101 | n | n
Cc1ccc(NC(=O)CSc2nnc(NC(=O)c3ccccc3[N+](=O)[O-])s2)cc1 | n | n | n | n
CCc1ccccc1NC(=O)CCSCC1Nc2cc(C(=O)O)ccc2NC1=O (centres undefined) | n | n | n | n
Cc1ccc(-c2csc(NC(=O)c3ccccc3C(=O)O)n2)cc1 | n | n | n | n
O=C(O)CCC(=O)N1N=C(c2ccccc2)CC1c1ccccc1 (centres undefined) | n | n | 1.9 | n
Oc1ccc(/C=N/Nc2nnc3c(n2)[nH]c2ccccc23)c(O)c1O | n | 110.7 | n | n
CCOC(=O)CN(C(=O)CCl)c1ccc(F)cc1 | n | n | n | 77
O=C1C=CC(=NS(=O)(=O)c2cccc(C(=O)O)c2)C=C1 | n | 64 | n | n
COCCNC(=O)C(=O)N/N=C/c1ccccc1O | n | 53 | n | n
Cc1ccc(NC(=O)c2sc3nc(N)c(C#N)cc3c2N)cc1F | n | n | 22 | n
Cc1onc(-c2c(Cl)cccc2Cl)c1C(=O)Nc1nc2ccc([N+](=O)[O-])cc2s1 | n | n | n | 49
SMILES | GPR151 ag | MITF inh | FBW7 act | TEAD-YAP block
CSc1ccc(C2Nc3ccc(C(=O)c4ccccc4)cc3NC3=C2C(=O)CCC3)cc1 (centres undefined) | n | n | n | 43.3
c1ccc(-c2cc(NCc3ccncc3)nc(-c3ccccn3)n2)cc1 | n | n | n | 37
COc1cc(C2CC(=O)NC(SCC(=O)Nc3ccc(Br)cc3)=C2C#N)ccc1OCc1ccccc1 (centres undefined) | n | n | n | n
COCc1cc(C)nc(SCC(=O)Oc2ccccc2)c1C#N | n | n | n | n
CCCNC(=O)c1ccccc1NC(=O)c1ccc(OC)cc1 | n | n | n | n
COc1ccc(-c2cc(C(=O)Nc3cccc(O)c3)no2)cc1 | n | n | n | 90
COc1ccc(Nc2nc3nonc3nc2Nc2ccc(OC)cc2)cc1 | n | n | n | n
COc1ccc(S(=O)(=O)NCCc2csc(-c3ccc(OC)c(OC)c3)n2)cc1C | n | n | n | n
O=C(Nc1ccccc1C(=O)N/N=C/c1ccncc1)c1ccccc1 | n | n | n | 41
O=C(CSc1n[nH]c(-c2ccncc2)n1)c1ccc(O)c(O)c1 | n | 99.2 | n | n
c1cn(CCCNc2cc(-c3ccc(OC4CCCCO4)cc3)ncn2)cn1 (centres undefined) | n | n | n | 49.8
N#C/C(=C/c1ccc(-c2ccc(Cl)c(Cl)c2)o1)c1[nH]nc(N)c1C#N | n | n | n | n
Cc1ccc(C(=O)Nc2sc3c(c2C(N)=O)CCCCC3)o1 | n | n | n | 55
Cc1cccc(-n2c(O)c(C=Nc3c(C)nn(Cc4ccccc4)c3C)c(=O)[nH]c2=O)c1C | n | n | n | n
CCc1cc2c(nc1CC)CCN(CC/C(C)=N/O[C@H](C)CN1CCCCc3nc(C)c(C)cc31)C2 | n | n | n | x
CSc1ncccc1C(=O)NCc1ccco1 | n | n | n | n
CCOc1ccc(N(CC(=O)Nc2ccccc2C)S(=O)(=O)c2c(C)noc2C)cc1 | n | n | n | 55
COc1ccccc1OCc1nc2ccc(-c3cn[nH]c3C)cc2c(=O)[nH]1 | n | n | n | 38
COC(=O)c1ccc2nc(-c3ccc(S(C)(=O)=O)cc3)cn2c1 | n | n | n | n
